Only some compounds are listed: those with a hit (about 3.7% of all), similar ones and a draw of the others.
VDR inhibitor: inhibitors of human vitamin D receptor. Potency, µM, for inactives: max response, negative = inhibition, most hits filed as inhibitors. VDR-SRC2-3 peptide fluorescence polarization, 2 h. P11473. actives 0.93% (n = 400,000); note: potency is the fitted concentration of half-maximal effect; % is set by controls: 0 for no effect and ±100 for the full control effect
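FP read-out; VDR + SRC2-3 coactivator peptide; 23 nl compound by pintool; 2 h RT incubation; reagents held at 4 deg C, protected from light.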
WRN inhibitor: WRN helicase (human) inhibition; Q14191; WRN helicase unwinding, fluorescent forked duplex, kinetic; Potency, µM (doses to about 114 µM), for inactives: at the highest dose activity change, negative = inhibition, actives largely listed as inhibitors; actives 0.46% (n = 360,000); AID 651768; note: potency is the fitted concentration of half-maximal effect; % is set by controls: 0 for no effect and ±100 for the full control effect; nearly all actives have a fitted effect of over 55% in size
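Screening of the MLSMR collection measured strand separation of a quenched forked DNA duplex (100 nM) by 20 nM WRN with 2 mM ATP, all final. Compounds were preincubated with enzyme 15 min at room temperature.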
FEN1 inhibitor: inhibitors of human flap endonuclease 1 | Recombinant FEN1 flap cleavage, fluorescence, 15 min | AID 588795 | actives 0.35% (n = 390,000) | Potency, µM (titrated, usually from 114 µM), without a hit: at the highest dose activity change, negative = inhibition, usual class: inhibitors | P39748; note: potency is the fitted concentration of half-maximal effect; % is set by controls: 0 for no effect and ±100 for the full control effect; nearly all actives have a fitted effect of over 65% in size
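Read-out was taken twice, immediately and after 15 min, following addition of 50 nM substrate to 10 nM FEN1 that had sat with test compound for 15 min at room temperature. Curves came from a four-parameter Hill model.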
PI5P4K alpha inh: blocks human PI5P4K alpha kinase activity; P48426; PI5P4Kalpha enzyme, ADP-Glo luminescence, 60 min; active compounds read low; max response, %; actives 1.2% (n = 330,000); active = max response of -50% or lower; inconclusive = between -30% and -50%; inactive = -30% or higher; note: value at the top dose of about 77 µM; % is set by controls: 0 for no effect and ±100 for the full control effect
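Single end-point luminescence (ADP-Glo) quantified ADP from PI5P4Kalpha turnover; ATP 5 microM final, 1 h at RT, 0.1% CHAPS and 0.28 mM EGTA in HEPES pH 7.4.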
TCR act: T cell receptor activation; primary human leukocytes, anti-CD3, IL-2 HTRF, 48 h; Potency, µM (titrated, usually from 9.22 µM), inactives show at the top dose activation of IL-2 secretion, most hits filed as activators; 330,000 tested, under 10 active; note: % of control where 0% means no effect
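48 hr co-incubation of compounds, a-CD3 beads and primary human leukocytes; IL-2 quantified homogeneously by HTRF with anti-IL-2 K and d2 conjugates.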
PLK1 PBD block: PLK1 (human) polo-box domain binding inhibition; P53350; Plk1 PBD binding of FITC phosphopeptide, fluorescence polarization; Potency, µM, for the others: max response, negative = inhibition, actives largely listed as inhibitors; actives 2.8% (n = 360,000); note: potency is the fitted concentration of half-maximal effect; series mostly up to about 57 µM; % is set by controls: 0 for no effect and ±100 for the full control effect; nearly all actives have a fitted effect of over 65% in size
Target sequence (P53350 whole entry, looked up, the tested form may be a part): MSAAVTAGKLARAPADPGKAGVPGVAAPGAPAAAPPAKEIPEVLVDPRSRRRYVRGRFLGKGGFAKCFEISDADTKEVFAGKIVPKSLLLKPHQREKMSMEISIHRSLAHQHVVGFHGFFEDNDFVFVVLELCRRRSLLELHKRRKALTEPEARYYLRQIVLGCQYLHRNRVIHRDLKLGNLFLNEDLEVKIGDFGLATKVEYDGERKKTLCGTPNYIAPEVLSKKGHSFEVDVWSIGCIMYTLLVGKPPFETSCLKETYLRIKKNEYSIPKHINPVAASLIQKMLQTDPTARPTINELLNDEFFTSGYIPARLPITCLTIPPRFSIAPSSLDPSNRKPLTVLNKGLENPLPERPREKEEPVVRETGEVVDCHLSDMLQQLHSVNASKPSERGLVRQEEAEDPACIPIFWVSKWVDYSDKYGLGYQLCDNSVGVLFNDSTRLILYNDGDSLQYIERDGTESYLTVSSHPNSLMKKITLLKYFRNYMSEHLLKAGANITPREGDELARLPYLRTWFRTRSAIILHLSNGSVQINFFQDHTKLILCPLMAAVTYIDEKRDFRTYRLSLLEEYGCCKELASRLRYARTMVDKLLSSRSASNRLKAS
* marks the source's active call; other numbers are inactive results; ? = inconclusive; . = no result given; ! = not active in a repeat; [ ] = another dose, or the depositor's remark. Unless noted, calls come from the whole dose curve; as a rule, active = well fitted curve in the direction sought with a large enough effect; inconclusive = small, poorly fitted or top-dose-only effect, or another doubt; inactive = no such curve, though single readings can be large; an effect the other way counts as inactive or inconclusive.

SMILES	VDR inhibitor	WRN inhibitor	FEN1 inhibitor	PI5P4K alpha inh	TCR act	PLK1 PBD block
CN(C)c1ccc(/C=C/c2ccnc3ccc(-c4ccccc4)cc23)cc1	.	.	1.1%	.	.	.
NC(=O)c1c(N)sc2c1CCC2	-4.0%	-30.4%	-4.0%	-28.1	.	?
O=c1c2cccnc2n(Cc2ccc(Cl)cc2)c(=O)n1Cc1ccc(F)cc1	-8.0%	.	-1.0%	.	.	.
C=C(C)C(=O)/C=C/c1ccc(C(F)(F)F)cc1	2.6%	.	.	.	.	.
Cc1c(C(=O)O)sc2nc(CSc3nnc(-c4ccc(F)cc4)n3C)[nH]c(=O)c12	-2.1%	?	-7.5%	?	24.1%	-18.4%
CC1=NN(c2ccccc2)C(=O)/C1=C\c1sccc1C	?	-9.0%	?	-6.3	6.2%	10.6µM*
O=C(COC(=O)c1ccccc1C(=O)c1ccc(Cl)cc1)NCc1ccccc1	6.3%	2.0%	3.3%	-5.7	1.6%[46.1 µM]	0.2%
O=C(O)C1CCN(C(=O)CSc2nc3ccccc3s2)CC1	?	-0.6%[57.1 µM]	0.2%	-18.3	2.0%	23.8µM*
CCCCn1c(=O)[nH]c(=O)c2c1nc(-c1ccccc1F)n2Cc1ccccc1	-7.9%	-0.8%[57.1 µM]	14.8%	2.8	5.9%	9.5%
Cc1cc(/C=C2\SC(=S)NC2=O)cc(C)c1O	-9.4%	-10.4%[11.6 µM]	-32.8%	-75.7*	3.8%	19.5%
Cc1cccc(C(=O)NC(=S)Nc2ccc(S(=O)(=O)N3CCN(C)CC3)cc2)c1	-5.0%	-28.6%[57.1 µM]	5.1%	-10.0	1.4%	21.2µM*
COC(=O)C(NS(N)(=O)=O)C(C)C (configuration not stated)	-8.2%	.	13.8%	.	.	.
CCCNc1cc(=S)nc(N)[nH]1	-5.9%	-3.7%	-15.6%	-23.8	0.0%	18.9µM*
Cc1c(CNC2CCCCC2)c(C(=O)O)c(C)n1Cc1ccccc1F	-1.8%	.	-4.1%	.	.	.
O=C(Oc1ccc(Br)cc1C(=S)N1CCOCC1)c1ccc(F)cc1	79.4µM*	6.3%	2.3%	-11.1	8.9%	11.9µM*
CC(C)N(c1ccccc1)c1ccc(NC(=O)[C@@H]2O[C@H](CO)[C@H](O)[C@H](O)[C@H]2O)cc1	.	-0.5%	.	4.4	.	-7.6%
CSCC[C@H](NC(=O)[C@H](Cc1c[nH]c2ccccc12)NC(=O)CNC(=O)[C@H](Cc1ccc(O)cc1)NC(=O)[C@H](C)NC(=O)[C@H](CCC(=O)O)NC(=O)[C@H](CCC(=O)O)NC(=O)[C@H](CCC(=O)O)NC(=O)[C@H](CCC(=O)O)NC(=O)[C@H](CCC(=O)O)NC(=O)[C@H](CC(C)C)NC(=O)[C@H](Cc1c[nH]c2ccccc12)NC(=O)[C@@H]1CCCN1C(=O)CNC(=O)[C@@H]1CCC(=O)N1)C(=O)N[C@@H](CC(=O)O)C(=O)N[C@@H](Cc1ccccc1)C(=O)NCC(=O)O	7.4%	.	.	.	.	.
Cc1nc(C)c(C(=O)Nc2nc3c(C)cccc3s2)o1	4.8%	?	?	.	1.1%	23.8µM*
CCCN1CNc2c(c(=O)[nH]c(=S)n2CCC(C)(C)C)C1	?	.	-25.0%	.	.	.
CCN(CC)c1ccc(S(=O)(=O)Nc2cc(Cl)ccc2Cl)cc1NC(=S)NC(=O)C1CCCC1	-24.2%	-22.4%	-22.0%	-21.2	4.4%[46.1 µM]	9.47µM*
CC1=C(C)/C(=N\OS(=O)(=O)c2ccccc2)C=CC1=O	35.5µM*	?	-6.0%	-0.1	2.2%	?
Cc1ccc(/C=N/n2c(COc3ccccc3)n[nH]c2=S)o1	6.0%	0.4%	-8.7%	-3.0	-2.2%	?
O=C1NC(=S)S/C1=C\c1ccc(SCc2ccccc2)o1	?	?	79.4µM*	-77.0*	5.3%[46.1 µM]	26.7µM*
Cc1ccccc1NC(=O)CCC(=O)N/N=C/c1cc([N+](=O)[O-])ccc1O	-17.2%	-3.7%	-3.7%	-21.3	0.6%	-3.8%
CCOC(=O)c1cccc(NC(=O)COc2ccc([N+](=O)[O-])cc2)c1	6.5%	-21.9%	-17.5%	.	4.9%	?
SMILES	VDR inhibitor	WRN inhibitor	FEN1 inhibitor	PI5P4K alpha inh	TCR act	PLK1 PBD block
Cc1cc(C)nc(/N=c2/ssnc2Cl)c1	28.2µM*	-33.0%	0.2%	-1.2	1.6%	1.06µM*
COc1ccc(C(=O)OCC(=O)Nc2sccc2C(N)=O)cc1OC	-7.7%	-8.0%	-1.3%	-7.2	5.8%	-0.1%
COc1ccc(OC)c2c(=S)c3ccccc3[nH]c12	4.47µM*	.	.	.	.	.
CCC(NC(C)C)C(O)c1ccc(O)c(O)c1 (configuration not stated)	50.1µM*!	.	?	-3.1	0.8%	-11.9%
O=[N+]([O-])c1cc(C(F)(F)F)cc([N+](=O)[O-])c1Sc1n[nH]c(C(F)(F)F)n1	28.2µM*	?	8.8%	-16.4	-3.0%	?
SCc1nc2ccccc2[nH]1	.	.	-12.0%	.	.	.
Cc1cc(/C=C\c2nc(O)c([N+](=O)[O-])c(=O)[nH]2)c(C)n1-c1ccccc1	-12.6%	?	?	-62.9*	6.3%	-19.4%
C=CCn1c(SCc2nc3sc(C(=O)O)c(C)c3c(=O)[nH]2)nnc1-c1ccc(C(C)(C)C)cc1	-9.9%	?	44.7µM*	-50.9*	-12.6%	-22.9%
Cc1ccc(Cl)cc1NC(=O)CN1C=NS(=O)(=O)c2ccccc21	1.4%	.	-8.4%	.	.	.
O=C(COc1ccccc1)NNc1nc2c(F)cccc2s1	-3.5%	-3.3%	3.6%	-7.4	10.4%	?
CCCC/C=C1/CCC(CN(C)C)C1=O (configuration not stated)	?	?	-1.7%	-0.3	5.9%	11.9µM*
CN(C)c1ccc(/C=C2\C(=O)/C(=C\c3ccc(N(C)C)cc3)c3ccccc32)cc1	.	.	4.2%	.	.	.
N#Cc1ccc(NCCNCC(=O)N2N=CCC2C#N)nc1 (configuration not stated)	-1.6%	.	.	.	.	.
O=C1CC(c2ccc(O)c(O)c2)Oc2cc(O)cc(O)c21 (configuration not stated)	1.6%	?	?	-26.7	7.0%	2.1%
Cc1csc2nc(CSc3ccc(Cl)cc3)cn12	?	2.3%[57.1 µM]	2.6%	-12.6	6.7%	6.7µM*
CN(C)c1ccc(CCC2C=Cc3ccccc32)cc1 (configuration not stated)	.	.	11.4%	.	.	.
O=S(=O)(c1ccc(NC(=S)NC2CC2)cc1)N1CCOCC1	-4.9%	6.2%	10.9%	1.6	2.3%	?
CC1CN(c2ccc(Cl)cc2[N+](=O)[O-])CCN1S(C)(=O)=O (configuration not stated)	-4.7%	0.9%[57.1 µM]	0.7%	3.6	-3.7%	29.9µM*
CCOc1ccc(N=Cc2ccc([N+](=O)[O-])cc2)c(O)c1	.	1.0%	.	-12.9	.	-24.3%
O=[N+]([O-])c1cc(Cl)cc(/C=N\Nc2ccccn2)c1O	?	-10.9%	-2.0%	-60.3*	2.7%	3.36µM*

Bioassay records (PubChem)
